Among all 370,000 compounds or so, about 5,400 (1.5%) were called active.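 The calls were made as follows: active = activation above the mean of all tested compounds plus 3 SD (cut at about 5.5% in these data); inactive = the rest.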 Only a selection was taken, and actives are over-represented in it overall.
What follows are compounds tested on DAF-12 nuclear receptor (Haemonchus contortus) (assay: H. contortus DAF-12 nuclear receptor activators, primary screen, cell-based, luminescence, HEK293, lit1-tk-luc reporter (AID 652067;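 also: 100% = response to 3 µM Δ7-dafachronic acid high control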)). Details: HEK293 hcDAF-12 lit1-tk-luc reporter, at 6.8 µM, hits give high values, 0% DMSO, 100% Δ7-dafachronic acid.
`COc1ccc(C(=O)CSc2nnc(-c3cnccn3)n2-c2ccc(C)cc2)cc1` was tested, and the activation was -3.92% (inactive).
With `Cc1ccccc1C(=O)Nc1ccccc1Sc1ccccc1` the activation was -0.9% (inactive).
In the case of `Nc1ncnc2c1ncn2C1OC(CO)CC1O` (stereo not drawn), the activation is reported as -1.72% (inactive).
In the case of `O=C(CSc1nc2ccccc2s1)N=Nc1c(O)[nH]c2ccccc12`, the activation is reported as -1.5% (inactive).
For `CCOC(=O)c1nc(-c2ccc3c(c2)OCO3)[nH]c1C`, the activation was 4.99% (inactive).
With `Cc1ccc(C(=O)NCC(=O)O)s1` the activation was -0.44% (inactive).
`Cc1ccc(C)c(NC(=O)C(OC(=O)c2ccc(C)s2)c2ccccc2)c1` (stereo not drawn) was tested, and the activation was 5.84% (active).
`O=C(NC1CCCCN(Cc2ccc(Cl)cc2)C1=O)c1ccc(Br)cc1` (stereo not drawn) was tested, and the activation was -2.55% (inactive).
For `COc1cccc(-c2nnc(SCCOc3ccc4c(C)cc(=O)oc4c3)o2)c1`, the activation was 0.05% (inactive).
For `O=C(Cn1ccc([N+](=O)[O-])n1)NCc1cccs1`, the activation was 10.1% (active).
With `C=CCN1C(=O)[C@@H](CC(=O)NCCCCc2ccccc2)[C@]2(C(=O)OCC)CCCCC/C=C/12` the activation was -0.4% (inactive).
For `CCCC[C@H](C(=O)N(CC)c1ccccc1)[C@@H](O)c1ccc2ccccc2c1`, the activation was -1.18% (inactive).
For `O=C(NN=Cc1ccco1)C(=O)Nc1ccc(Cl)c([N+](=O)[O-])c1`, the activation was -1.72% (inactive).
In the case of `CCCC1CCC2(CCCN2CCOC(=O)NCc2ccccc2)CC1` (stereo not drawn), the activation is reported as -0.18% (inactive).
`CCOc1ccc(NC(=O)COC(=O)C2CCC(=O)N2)c([N+](=O)[O-])c1` (stereo not drawn) was tested, and the activation was 3.85% (inactive).
For `CCCCn1c(N)c(N(CCOC)C(=O)c2cccc(S(=O)(=O)N3CCCCC3)c2)c(=O)[nH]c1=O`, the activation was -0.97% (inactive).
In the case of `COc1ccc(C(=O)C[n+]2ccc(N)c(C)c2C)cc1`, the activation is reported as -1.41% (inactive).
`Cc1ccc(Cc2c(-c3ccc(C)cc3)nc3c4ccccc4ccn23)cc1` was tested, and the activation was 4.63% (inactive).
In the case of `COC(=O)[C@H](C(C)C)N(CCCc1cn(Cc2ccccc2)nn1)S(=O)(=O)c1ccc(F)cc1Br`, the activation is reported as -4.11% (inactive).
For `c1ccc2[nH]c(-c3nc4ccccc4[nH]3)nc2c1`, the activation was 11.1% (active).
For `O=C(COC(=O)c1cccc(Cl)c1)NC(=O)NCc1ccccc1`, the activation was 0.2% (inactive).
With `O=C(OC12CCCN(C1)/C(=C/c1cccnc1)C2)C1CCCC1` (stereo not drawn) the activation was -3.57% (inactive).
With `CCc1ccc2oc(-c3ccc(N)cc3)nc2c1` the activation was 11.8% (active).
`O=S(=O)(c1ccccc1)N1CCC(c2nc3ccccc3o2)CC1` was tested, and the activation was 2.42% (inactive).
`Cc1ccc(C)c(N2CCN(C(=O)CCc3nc(-c4cccc(C(F)(F)F)c4)no3)CC2)c1` was tested, and the activation was 6.2% (active).
In the case of `COc1ccc(OCc2cc(C(=O)NCC3(C)COC3)no2)c(Cl)c1`, the activation is reported as 1.3% (inactive).
For `Cc1csc(NC(=O)Nc2ccccc2[N+](=O)[O-])n1`, the activation was 13.9% (active).
With `CN1CCOC1c1ccc(C2OCCN2C)cc1` (stereo not drawn) the activation was -0.23% (inactive).
`Cc1ccc(O)c(NC(=O)c2cc(-c3ccco3)on2)c1` was tested, and the activation was 0.32% (inactive).
`O=C(Nc1cccn(Cc2c(Cl)cccc2Cl)c1=O)c1ccc(Cl)cc1` was tested, and the activation was -0.98% (inactive).
For `CCOc1ccc(C(=O)Nc2ccc(CN3CCOCC3)cc2)cc1Cl`, the activation was -3.09% (inactive).
`Cn1c(SCC(=O)c2cccs2)nnc1-c1ccco1` was tested, and the activation was 0.02% (inactive).
For `CCOC(=O)N1CCN(C(=O)C[C@H]2C[C@@]3(C(=O)OC)C(=C[C@H](C(C)(C)C)O[C@@H]3C)N(Cc3ccc(Cl)cc3Cl)C2=O)CC1`, the activation was -1.96% (inactive).
In the case of `Cc1c2cnn(CC(=O)NCCCN3CC(C)CC(C)C3)c(=O)c2c(C)n1Cc1ccc(Cl)cc1` (stereo not drawn), the activation is reported as -1.23% (inactive).
With `COc1ccc2c(C(C)c3ccc(N)cc3)cn(C)c2c1` (stereo not drawn) the activation was -0.33% (inactive).
`COC(=O)C(NC(C)=O)(Nc1nc2c(s1)CCCC2)C(F)(F)F` (stereo not drawn) was tested, and the activation was 1.23% (inactive).
In the case of `Cc1cccc(NC(=S)NC(=O)c2ccc(Br)o2)c1`, the activation is reported as 6.48% (active).
`CCOC(=O)c1c(NC(=O)C(C)Sc2c[nH]c3ccccc23)sc2c1CCC2` (stereo not drawn) was tested, and the activation was 5.61% (active).
`Cc1ccc(C2Nc3cccc4cccc(c34)N2)cc1` was tested, and the activation was 6.38% (active).
For `O=C(Nc1ccccc1)Nc1nc2ccccc2s1`, the activation was 15.3% (active).
With `CC(C)c1ccc(C(=O)NCCCc2ccccc2)cc1` the activation was 2.26% (inactive).
In the case of `C/C(=N\NC(=S)Nc1ccc(C)cc1)c1cc2ccccc2o1`, the activation is reported as -0.69% (inactive).
In the case of `CC(c1ccc(N)cc1)c1cn(C)c2ccccc12` (stereo not drawn), the activation is reported as -2.32% (inactive).
For `c1ccc2c(CCN3CCNC[C@H]3Cc3cccc4ccccc34)cccc2c1`, the activation was -0.26% (inactive).
`COc1cccc(C(=O)Nc2cc3c(cc2Br)OCCCO3)c1` was tested, and the activation was 3.75% (inactive).
With `O=C(NC1CCCC1)C1CSCCS(=O)(=O)N1Cc1ccccc1` (stereo not drawn) the activation was -0.49% (inactive).
With `CCC1C(=O)c2ccccc2N(C)C1=O` (stereo not drawn) the activation was 4.03% (inactive).
In the case of `Clc1ccc(Nc2ccc3ccccc3n2)cc1`, the activation is reported as 17.1% (active).
With `Cc1cccc(/C(N)=N/OC(=O)c2ccccc2Cl)c1` the activation was 10.8% (active).
`Cc1nc2cc(NCc3cccs3)ccc2n1C` was tested, and the activation was 1.2% (inactive).
`Cc1ccc(OCc2nnc(SC/C=C/c3ccccc3)n2Cc2ccco2)cc1` was tested, and the activation was -1.14% (inactive).
With `Cc1ccc(NC(=O)CNCc2ccccn2)cc1S(=O)(=O)N(C)C` the activation was 0.26% (inactive).
`O=C(NCc1ccccc1)[C@H]1CCCN1C(=O)[C@@H]1CCCN1C(=O)c1ccc(Cl)cc1Cl` was tested, and the activation was -1.62% (inactive).
For `CC1=NCCN1S(=O)(=O)c1ccc(Br)c(C)c1`, the activation was -1.01% (inactive).
In the case of `O=S(=O)(c1ccc2c(c1)OCCCO2)N1CCN(S(=O)(=O)c2c(F)cccc2F)CC1`, the activation is reported as -1.98% (inactive).
For `COc1ccc2nc(SCc3ccccc3)nc(C)c2c1`, the activation was 7.19% (active).
With `COC(=O)c1ccc(NC(=S)Nc2cccc(C)n2)cc1` the activation was 1.84% (inactive).
For `Cc1cc(Br)cn2c(Cc3ccccc3C(F)(F)F)c(-c3ccc(C#N)cc3)nc12`, the activation was 0.68% (inactive).
